According to PubChem BioAssay:
The source made the active and inactive calls. Unless noted, how the calls were made is not given here.

Assays:
[1] = HepG2 liver cancer cell viability effects, profiling panel, resazurin fluorescence, 24 h, PK04 Diversity Set (AID 1172); settings: higher = more signal
[2] = basal S. cerevisiae growth modulation, no modifier, primary screen, OD600, strain BY4716, 24 h, basal condition (AID 1173); settings: OD600, 24 h, higher = more signal, called active from +8 up or from −8 down
[3] = MM1S myeloma cell viability, profiling panel, resazurin fluorescence, basal, 24 h, PK04 Diversity Set (AID 1174); settings: higher = more signal, called active from +8 up or from −8 down;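 further: MM1S multiple myeloma cell line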
[4] = target: Dihydroorotate dehydrogenase (quinone), mitochondrial (Plasmodium falciparum (isolate 3D7)) (UniProt Q08210); experiment: PfDHODH enzyme inhibitors, primary screen, biochemical, C-terminal His tag, absorbance 600 nm (AID 1175); settings: DCIP absorbance 600 nm, higher = more signal, called active from +8 up or from −8 down;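 further: recombinant parasite enzyme with a five histidine tag at its C terminus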
[5] = P. aeruginosa biofilm formation inhibitors, primary screen, strain PAO1, LB-PBS medium, absorbance 600 nm (AID 1176); settings: P. aeruginosa PAO1 growth/biofilm, A600, 12 h; higher = more signal
[6] = S. cerevisiae RM11-1a growth modifiers, primary screen, strain RM11-1a, OD600, basal, 24 h (AID 1177); settings: OD600, 24 h, higher = more signal, called active from +8 up or from −8 down;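 further: cultures grown under basal conditions with no added stressor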
[7] = E. coli acrAB mutant growth effects, primary screen, E. coli filamentation inducers, strain DRC39, OD650, 24 h (AID 1178); settings: higher = more signal, called active from +8 up or from −8 down;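 further: growth measured as culture turbidity by optical density at 650 nm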
[8] = E. coli acrAB mutant growth effects, primary screen, E. coli filamentation inducers, strain DRC39, OD650, 48 h (AID 1179);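 further: screen aims at cell division blockers that make cells filament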; settings: E. coli DRC39 delta-acrAB growth, higher = more signal, called active from +8 up or from −8 down
[9] = RPMI8226 myeloma cell viability, profiling panel, resazurin fluorescence, basal, 24 h, PK04 Diversity Set (AID 1180); settings: higher = more signal;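 further: RPMI8826 multiple myeloma cell line at 5000 cells per well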
[10] = target: E3 ubiquitin-protein ligase XIAP (Homo sapiens) (UniProt P98170); experiment: XIAP binders, primary screen, biophysical, small-molecule microarray, fluorescence 635 nm (AID 1181); settings: small-molecule microarray binding, higher = more signal;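 further: score merges 667 nm emission and signal to noise over triplicate slides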
[11] = test system: XIP peptide (Xip251-270) binding; experiment: small-molecule binders of XIP peptide, primary screen, biochemical, small-molecule microarray, fluorescence 635/667 nm, 0.1 µg/mL protein (AID 1182); settings: fluorescent protein binding, 635 nm, higher = more signal, called active from +8 up or from −8 down
XIP peptide (Xip251-270) = experiment: small-molecule binders of XIP peptide, primary screen, biochemical, small-molecule microarray, fluorescence 635/667 nm, 0.5 µg/mL protein (AID 1183); settings: small-molecule microarray binding, fluorescence 635 nm; higher = more signal
[12] = Plasmodium falciparum growth inhibition, primary screen, strain 3D7, DAPI fluorescence, 100 nL (AID 1184);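 further: parasites grown inside human red blood cells in medium with human serum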; settings: P. falciparum 3D7 growth, 3 d, higher = more signal
[13] = target: Homeobox protein Hox-A13 (Mus musculus) (UniProt Q62424); experiment: inhibitors of HoxA13-DNA binding, primary screen, biochemical, fluorescence polarization, labeled oligonucleotide (AID 1185); settings: 15 min, higher = more signal, called active from +8 up or from −8 down
[14] = inhibitors of hydroxyurea-induced Chk1 phosphorylation, primary screen, imaging, HeLa, phospho-Chk1 antibody, percent positive cells (AID 1186); settings: hydroxyurea-induced phospho-Chk1 immunofluorescence imaging, higher = more signal
[15] = inhibitors of hydroxyurea-induced Chk1 phosphorylation, primary screen, imaging, HeLa, phospho-Chk1 nuclear intensity (AID 1187); settings: hydroxyurea-induced phospho-Chk1 immunofluorescence imaging, higher = more signal

Chain of Homeobox protein Hox-A13 (Mus musculus) (Q62424 whole entry, looked up): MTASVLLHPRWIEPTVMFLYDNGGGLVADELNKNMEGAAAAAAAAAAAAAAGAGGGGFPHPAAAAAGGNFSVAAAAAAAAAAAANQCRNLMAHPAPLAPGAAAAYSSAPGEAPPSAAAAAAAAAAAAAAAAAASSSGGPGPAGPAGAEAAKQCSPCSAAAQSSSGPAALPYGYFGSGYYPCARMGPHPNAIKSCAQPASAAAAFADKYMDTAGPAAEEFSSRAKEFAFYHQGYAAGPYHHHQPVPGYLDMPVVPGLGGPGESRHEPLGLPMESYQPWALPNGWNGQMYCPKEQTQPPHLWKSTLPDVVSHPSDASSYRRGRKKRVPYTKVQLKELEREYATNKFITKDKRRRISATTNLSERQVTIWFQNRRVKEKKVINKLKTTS
Chain of E3 ubiquitin-protein ligase XIAP (Homo sapiens) (P98170 whole entry, looked up): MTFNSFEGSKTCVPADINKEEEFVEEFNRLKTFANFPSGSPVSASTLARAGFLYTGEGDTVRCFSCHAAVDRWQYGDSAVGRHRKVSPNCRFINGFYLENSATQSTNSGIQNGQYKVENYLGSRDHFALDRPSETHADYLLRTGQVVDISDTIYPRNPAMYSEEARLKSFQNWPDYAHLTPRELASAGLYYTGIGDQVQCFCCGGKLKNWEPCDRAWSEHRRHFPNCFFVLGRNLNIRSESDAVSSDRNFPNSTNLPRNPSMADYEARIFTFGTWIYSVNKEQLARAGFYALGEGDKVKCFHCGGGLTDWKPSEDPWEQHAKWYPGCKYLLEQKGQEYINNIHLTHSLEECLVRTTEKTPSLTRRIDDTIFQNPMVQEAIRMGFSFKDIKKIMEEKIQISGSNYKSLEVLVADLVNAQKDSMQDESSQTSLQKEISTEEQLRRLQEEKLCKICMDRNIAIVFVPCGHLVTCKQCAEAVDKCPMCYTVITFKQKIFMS
Chain of Dihydroorotate dehydrogenase (quinone), mitochondrial (Plasmodium falciparum (isolate 3D7)) (Q08210 whole entry, looked up): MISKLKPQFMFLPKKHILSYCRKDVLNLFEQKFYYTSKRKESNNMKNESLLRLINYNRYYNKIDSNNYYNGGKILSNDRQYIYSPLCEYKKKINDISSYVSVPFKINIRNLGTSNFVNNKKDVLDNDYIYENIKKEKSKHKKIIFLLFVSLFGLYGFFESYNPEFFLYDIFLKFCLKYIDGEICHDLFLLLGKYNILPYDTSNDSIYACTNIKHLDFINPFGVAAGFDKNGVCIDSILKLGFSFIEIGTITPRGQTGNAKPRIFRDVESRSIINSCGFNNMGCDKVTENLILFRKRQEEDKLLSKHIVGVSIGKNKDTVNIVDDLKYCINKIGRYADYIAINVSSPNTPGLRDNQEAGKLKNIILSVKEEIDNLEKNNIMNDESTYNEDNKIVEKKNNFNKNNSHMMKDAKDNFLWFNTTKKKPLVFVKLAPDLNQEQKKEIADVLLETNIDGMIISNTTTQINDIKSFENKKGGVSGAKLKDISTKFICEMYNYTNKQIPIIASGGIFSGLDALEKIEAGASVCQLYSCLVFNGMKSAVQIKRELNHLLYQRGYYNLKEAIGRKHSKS

| Compound | z-score [1] | z-score [2] | z-score [3] | composite z-score [4] | z-score [5] | z-score [6] | z-score [7] | z-score [8] | z-score [9] | composite z-score [10] | composite z-score [11] | composite z-score (XIP peptide (Xip251-270)) | z-score [12] | z-score [13] | z-score [14] | z-score [15] |
| --- | --- | --- | --- | --- | --- | --- | --- | --- | --- | --- | --- | --- | --- | --- | --- | --- |
| C=CCNC(=O)[C@H]1[C@@H]2C(=O)O[C@@H](c3ccccc3)[C@@H](c3ccccc3)N2[C@@H](c2ccc(OCCO)cc2)[C@]12C(=O)Nc1ccccc12 | 0.429 | 0.997 (inactive) | 1.13 (inactive) | -0.26 (inactive) | -0.172 (inactive) | 1.69 (inactive) | 0.237 (inactive) | -0.564 (inactive) | 0.608 | 0.347 | 1.43 (inactive) | 0.57 | -0.541 | -5.26 (inactive) | 0.286 (inactive) | 0.595 (inactive) |
| C=CCOC(=O)[C@H]1[C@@H]2C(=O)O[C@@H](c3ccccc3)[C@@H](c3ccccc3)N2[C@@H](c2ccc(OCCOC(=O)[C@@H]3C[C@@H]4C(=O)N[C@@H](CCCC[N+](C)(C)C)C(=O)N4[C@@H]3c3ccc(O)cc3)cc2)[C@]12C(=O)Nc1ccc(I)cc12 | -0.0156 | 0.118 (inactive) | -1.17 (inactive) | -2.21 (inactive) | 1.12 (inactive) | 2.46 (inactive) | -1.46 (inactive) | -1.11 (inactive) | -0.854 | 0.261 | 0.557 (inactive) | 0.765 | 0.0373 | 6.46 (inactive) | -0.337 (inactive) | -0.0674 (inactive) |
| COC(=O)[C@]1(CCC(=O)OC(C)(C)C)N=C(c2ccc(OCCCO)cc2)O[C@@H]1c1ccccc1N=[N+]=[N-] | -0.223 | 0.887 (inactive) | -2.56 (inactive) | 0.878 (inactive) | 1.31 (inactive) | 2.29 (inactive) | 0.844 (inactive) | 0.182 (inactive) | -2.15 | 0.0037 | -0.194 (inactive) | 0.633 | -1.98 | -2.21 (inactive) | 0.0989 (inactive) | 0.562 (inactive) |
| C=CCN1C(=O)[C@]2(O[C@H](CCn3cc([C@H](O)c4ccccc4)nn3)[C@@H]([Si](C)(C)c3ccc(OC)cc3)[C@@H]2C)c2cc(NC(=O)c3ccc(OC)cc3)ccc21 | -1.66 | -0.971 (inactive) | -3.65 (inactive) | 0.717 (inactive) | 1.59 (inactive) | 1.11 (inactive) | 0.517 (inactive) | 0.418 (inactive) | -3.68 | -0.02 | 0.586 (inactive) | 0.309 | -2.77 | -4.56 (inactive) | -0.552 (inactive) | 0.0018 (inactive) |
| CC[C@@H]1C=C(C(=O)O)[C@H](c2ccc(OC)cc2)N1S(=O)(=O)c1ccc(C)cc1 | -0.896 | 0.77 (inactive) | -0.675 (inactive) | -1.09 (inactive) | -0.281 (inactive) | -0.391 (inactive) | -0.826 (inactive) | -0.521 (inactive) | -1.16 | -0.0286 | 1.98 (inactive) | 0.129 | 2.03 | -2.62 (inactive) | -0.745 (inactive) | -1.26 (inactive) |
| COC(=O)[C@@]1(Cc2ccc(OC)cc2)[C@H]2c3cc(C(=O)N4CCCC4)n(Cc4ccc(C(F)(F)F)nc4)c3C[C@H]2CN1C(=O)c1ccccc1 | -0.35 | 1.37 (inactive) | -1.07 (inactive) | -0.77 (inactive) | 1.08 (inactive) | -0.809 (inactive) | -0.886 (inactive) | -0.71 (inactive) | -2.32 | -0.02 | 0.143 (inactive) | -0.39 | -1.5 | -5.12 (inactive) | 0.664 (inactive) | 0.712 (inactive) |
| Cc1ccc(S[C@]2(C(=O)NCCCN(C)C)CC(=O)N(Cc3ccccc3C(F)(F)F)[C@@H]2c2ccc(CO)cc2I)cc1 | 0.0689 | -4.57 (inactive) | -3.16 (inactive) | -0.168 (inactive) | -0.0065 (inactive) | -1.55 (inactive) | -0.108 (inactive) | -0.65 (inactive) | -1.42 | 0.191 | 0.223 (inactive) | 0.82 | 0.306 | -2.71 (inactive) | 0.0909 (inactive) | 0.675 (inactive) |
| CC(C)C(=C=CC[C@H](O)c1ccccc1OCCO)C[C@H](O)COCc1ccccc1 | -0.0813 | -1.07 (inactive) | -0.271 (inactive) | -2.12 (inactive) | 0.731 (inactive) | -0.154 (inactive) | -0.145 (inactive) | -0.306 (inactive) | -0.921 | 0.17 | -0.182 (inactive) | 0.619 | -1.78 | -4.94 (inactive) | 0.233 (inactive) | -0.371 (inactive) |
| CC(C)C(=C=CC[C@H](O)c1ccccc1OCCO)C[C@H](O)c1cc(Cl)cc(Cl)c1O | 0.271 | -5.59 (inactive) | -0.702 (inactive) | -2 (inactive) | 0.731 (inactive) | -0.17 (inactive) | 0.215 (inactive) | -0.0849 (inactive) | -0.628 | -0.0448 | 0.35 (inactive) | 0.622 | -1 | -4.67 (inactive) | 0.425 (inactive) | 0.353 (inactive) |
